Measurements as given in ChEMBL document CHEMBL1961873, “Compounds: GSK PKIS; Assays: Nanosyn kinase panel” (2012).

Legend:
[1] = target: T1, Inhibitor of nuclear factor kappa-B kinase subunit epsilon (Homo sapiens) (UniProt Q14164); details: at 1 µM;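 further: reported values are averaged percent inhibition figures against human IKKε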
T1 sequence (whole entry): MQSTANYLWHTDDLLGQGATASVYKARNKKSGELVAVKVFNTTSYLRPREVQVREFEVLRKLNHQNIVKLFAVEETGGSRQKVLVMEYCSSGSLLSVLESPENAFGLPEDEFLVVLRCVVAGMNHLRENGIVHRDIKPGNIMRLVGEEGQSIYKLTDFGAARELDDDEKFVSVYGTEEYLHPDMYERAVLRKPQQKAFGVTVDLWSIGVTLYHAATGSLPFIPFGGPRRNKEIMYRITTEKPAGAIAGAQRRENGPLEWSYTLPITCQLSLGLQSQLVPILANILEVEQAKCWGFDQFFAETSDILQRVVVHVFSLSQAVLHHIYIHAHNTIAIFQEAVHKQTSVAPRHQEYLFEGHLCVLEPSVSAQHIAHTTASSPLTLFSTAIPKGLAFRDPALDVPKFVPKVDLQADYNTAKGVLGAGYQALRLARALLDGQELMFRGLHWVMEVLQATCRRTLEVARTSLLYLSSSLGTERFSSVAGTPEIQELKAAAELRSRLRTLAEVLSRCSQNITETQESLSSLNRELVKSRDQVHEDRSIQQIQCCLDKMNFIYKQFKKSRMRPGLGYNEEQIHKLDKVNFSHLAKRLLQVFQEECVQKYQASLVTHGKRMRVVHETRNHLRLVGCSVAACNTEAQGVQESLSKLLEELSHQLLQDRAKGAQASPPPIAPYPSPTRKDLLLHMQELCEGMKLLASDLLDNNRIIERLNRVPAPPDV

[2] = target: T2, Serine/threonine-protein kinase Nek1 (Homo sapiens) (UniProt Q96PY6); details: at 0.1 µM
T2 sequence (whole entry): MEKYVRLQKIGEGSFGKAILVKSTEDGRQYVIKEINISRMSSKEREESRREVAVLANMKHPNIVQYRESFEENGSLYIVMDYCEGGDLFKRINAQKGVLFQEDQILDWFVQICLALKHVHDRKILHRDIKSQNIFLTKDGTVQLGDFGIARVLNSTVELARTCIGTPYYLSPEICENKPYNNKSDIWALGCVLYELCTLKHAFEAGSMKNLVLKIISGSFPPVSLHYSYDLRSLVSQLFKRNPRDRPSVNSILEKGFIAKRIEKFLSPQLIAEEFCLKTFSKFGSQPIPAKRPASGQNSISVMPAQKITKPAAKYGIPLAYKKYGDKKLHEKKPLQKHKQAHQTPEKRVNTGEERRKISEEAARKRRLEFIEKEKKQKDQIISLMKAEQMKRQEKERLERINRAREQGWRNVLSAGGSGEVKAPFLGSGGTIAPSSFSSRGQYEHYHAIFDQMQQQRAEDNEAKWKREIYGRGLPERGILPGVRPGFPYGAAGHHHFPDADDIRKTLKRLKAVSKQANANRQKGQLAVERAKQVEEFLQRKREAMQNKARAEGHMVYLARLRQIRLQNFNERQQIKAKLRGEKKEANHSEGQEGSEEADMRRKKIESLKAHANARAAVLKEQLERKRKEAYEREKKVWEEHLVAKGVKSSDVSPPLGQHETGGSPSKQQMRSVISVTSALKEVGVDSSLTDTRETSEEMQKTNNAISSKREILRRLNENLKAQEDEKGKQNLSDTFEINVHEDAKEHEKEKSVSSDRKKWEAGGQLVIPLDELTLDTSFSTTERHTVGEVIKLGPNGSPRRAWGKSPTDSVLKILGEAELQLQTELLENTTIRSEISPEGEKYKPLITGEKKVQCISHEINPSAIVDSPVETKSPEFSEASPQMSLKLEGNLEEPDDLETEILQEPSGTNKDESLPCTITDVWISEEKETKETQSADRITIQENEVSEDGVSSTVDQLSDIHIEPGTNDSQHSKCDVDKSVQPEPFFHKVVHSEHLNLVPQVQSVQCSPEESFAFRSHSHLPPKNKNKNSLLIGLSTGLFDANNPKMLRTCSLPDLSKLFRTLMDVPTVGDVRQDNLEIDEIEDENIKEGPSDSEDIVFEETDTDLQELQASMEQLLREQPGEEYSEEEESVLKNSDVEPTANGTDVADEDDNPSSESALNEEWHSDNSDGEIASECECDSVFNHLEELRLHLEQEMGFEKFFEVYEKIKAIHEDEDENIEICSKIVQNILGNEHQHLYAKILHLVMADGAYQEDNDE

[3] = target: T2, Serine/threonine-protein kinase Nek1 (Homo sapiens); details: at 1 µM
[4] = target: T3, Serine/threonine-protein kinase Nek2 (Homo sapiens) (UniProt P51955); details: at 0.1 µM
T3 sequence (whole entry): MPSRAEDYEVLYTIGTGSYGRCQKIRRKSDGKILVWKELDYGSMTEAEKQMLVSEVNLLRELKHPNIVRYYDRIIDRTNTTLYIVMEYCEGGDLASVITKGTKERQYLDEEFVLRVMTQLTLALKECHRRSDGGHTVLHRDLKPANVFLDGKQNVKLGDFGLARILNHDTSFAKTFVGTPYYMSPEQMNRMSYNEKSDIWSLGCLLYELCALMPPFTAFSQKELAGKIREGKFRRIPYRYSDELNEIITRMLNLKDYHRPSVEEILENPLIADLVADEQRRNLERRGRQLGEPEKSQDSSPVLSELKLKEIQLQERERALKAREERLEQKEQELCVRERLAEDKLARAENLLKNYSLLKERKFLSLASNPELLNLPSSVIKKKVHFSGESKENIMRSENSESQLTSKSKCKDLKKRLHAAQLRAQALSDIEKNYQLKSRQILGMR

[5] = target: T3, Serine/threonine-protein kinase Nek2 (Homo sapiens); details: at 1 µM
[6] = target: Serine/threonine-protein kinase Nek6 (Homo sapiens) (UniProt Q9HC98); details: at 0.1 µM
[7] = target: Serine/threonine-protein kinase Nek6 (Homo sapiens) (UniProt Q9HC98); details: at 1 µM
[8] = target: Serine/threonine-protein kinase Nek7 (Homo sapiens) (UniProt Q8TDX7); details: at 0.1 µM
[9] = target: Serine/threonine-protein kinase Nek7 (Homo sapiens) (UniProt Q8TDX7); details: at 1 µM
[10] = target: T4, Serine/threonine-protein kinase Nek9 (Homo sapiens) (UniProt Q8TD19); details: at 0.1 µM
T4 sequence (whole entry): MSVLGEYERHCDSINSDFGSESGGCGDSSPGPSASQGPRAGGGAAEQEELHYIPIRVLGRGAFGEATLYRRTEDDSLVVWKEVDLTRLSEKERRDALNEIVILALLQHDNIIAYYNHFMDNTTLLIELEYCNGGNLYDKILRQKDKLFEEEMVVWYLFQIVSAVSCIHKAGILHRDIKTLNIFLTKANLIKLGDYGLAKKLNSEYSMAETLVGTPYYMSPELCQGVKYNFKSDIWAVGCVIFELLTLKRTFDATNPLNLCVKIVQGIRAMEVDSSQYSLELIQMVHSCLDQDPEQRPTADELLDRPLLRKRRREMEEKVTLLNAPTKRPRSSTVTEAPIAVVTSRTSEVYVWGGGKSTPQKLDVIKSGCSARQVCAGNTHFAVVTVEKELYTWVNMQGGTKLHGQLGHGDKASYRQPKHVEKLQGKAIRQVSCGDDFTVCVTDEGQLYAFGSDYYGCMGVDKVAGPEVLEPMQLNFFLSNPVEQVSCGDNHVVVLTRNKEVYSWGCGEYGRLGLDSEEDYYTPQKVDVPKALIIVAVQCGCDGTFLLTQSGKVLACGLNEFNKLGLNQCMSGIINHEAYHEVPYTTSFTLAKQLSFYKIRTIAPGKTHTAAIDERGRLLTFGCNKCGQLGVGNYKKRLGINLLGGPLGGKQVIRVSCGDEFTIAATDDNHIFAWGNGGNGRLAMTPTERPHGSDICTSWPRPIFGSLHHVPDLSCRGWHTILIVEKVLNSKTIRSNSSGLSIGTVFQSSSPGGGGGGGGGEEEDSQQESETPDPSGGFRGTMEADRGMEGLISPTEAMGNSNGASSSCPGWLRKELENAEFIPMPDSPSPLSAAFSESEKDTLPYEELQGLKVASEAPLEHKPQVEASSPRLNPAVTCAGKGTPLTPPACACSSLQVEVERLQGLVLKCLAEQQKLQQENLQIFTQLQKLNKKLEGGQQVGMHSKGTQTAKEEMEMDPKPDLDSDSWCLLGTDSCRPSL

[11] = target: T4, Serine/threonine-protein kinase Nek9 (Homo sapiens); details: at 1 µM
[12] = target: Serine/threonine-protein kinase PLK1 (Homo sapiens) (UniProt P53350); details: at 0.1 µM
[13] = target: Serine/threonine-protein kinase PLK1 (Homo sapiens) (UniProt P53350); details: at 1 µM
[14] = target: T5, Dual specificity protein kinase TTK (Homo sapiens) (UniProt P33981); details: at 0.1 µM
T5 sequence (whole entry): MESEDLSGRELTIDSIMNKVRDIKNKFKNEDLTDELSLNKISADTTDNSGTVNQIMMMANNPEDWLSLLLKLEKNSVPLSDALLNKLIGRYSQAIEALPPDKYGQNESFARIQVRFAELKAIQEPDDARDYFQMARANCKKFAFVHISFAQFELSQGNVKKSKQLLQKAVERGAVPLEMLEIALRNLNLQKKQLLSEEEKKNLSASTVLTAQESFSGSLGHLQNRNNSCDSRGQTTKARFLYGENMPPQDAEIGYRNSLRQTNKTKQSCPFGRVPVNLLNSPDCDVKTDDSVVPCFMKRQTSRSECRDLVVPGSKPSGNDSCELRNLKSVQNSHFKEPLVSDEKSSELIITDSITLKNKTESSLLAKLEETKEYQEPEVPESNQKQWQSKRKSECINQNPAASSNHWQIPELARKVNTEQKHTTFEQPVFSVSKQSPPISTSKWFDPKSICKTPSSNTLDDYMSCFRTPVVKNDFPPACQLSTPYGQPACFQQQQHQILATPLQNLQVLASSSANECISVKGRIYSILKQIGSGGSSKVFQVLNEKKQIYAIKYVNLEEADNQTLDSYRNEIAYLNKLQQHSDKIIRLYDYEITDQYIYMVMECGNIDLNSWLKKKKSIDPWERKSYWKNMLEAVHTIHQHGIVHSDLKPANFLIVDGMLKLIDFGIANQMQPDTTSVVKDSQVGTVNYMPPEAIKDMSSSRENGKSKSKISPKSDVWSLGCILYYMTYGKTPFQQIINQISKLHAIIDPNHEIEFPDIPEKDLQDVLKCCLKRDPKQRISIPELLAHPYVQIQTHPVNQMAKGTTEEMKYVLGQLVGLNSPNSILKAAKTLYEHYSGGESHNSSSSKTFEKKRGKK

[15] = system: T6, Receptor-type tyrosine-protein kinase FLT3 (Homo sapiens), P36888 [D835Y]; details: at 1 µM
T6 sequence (whole entry): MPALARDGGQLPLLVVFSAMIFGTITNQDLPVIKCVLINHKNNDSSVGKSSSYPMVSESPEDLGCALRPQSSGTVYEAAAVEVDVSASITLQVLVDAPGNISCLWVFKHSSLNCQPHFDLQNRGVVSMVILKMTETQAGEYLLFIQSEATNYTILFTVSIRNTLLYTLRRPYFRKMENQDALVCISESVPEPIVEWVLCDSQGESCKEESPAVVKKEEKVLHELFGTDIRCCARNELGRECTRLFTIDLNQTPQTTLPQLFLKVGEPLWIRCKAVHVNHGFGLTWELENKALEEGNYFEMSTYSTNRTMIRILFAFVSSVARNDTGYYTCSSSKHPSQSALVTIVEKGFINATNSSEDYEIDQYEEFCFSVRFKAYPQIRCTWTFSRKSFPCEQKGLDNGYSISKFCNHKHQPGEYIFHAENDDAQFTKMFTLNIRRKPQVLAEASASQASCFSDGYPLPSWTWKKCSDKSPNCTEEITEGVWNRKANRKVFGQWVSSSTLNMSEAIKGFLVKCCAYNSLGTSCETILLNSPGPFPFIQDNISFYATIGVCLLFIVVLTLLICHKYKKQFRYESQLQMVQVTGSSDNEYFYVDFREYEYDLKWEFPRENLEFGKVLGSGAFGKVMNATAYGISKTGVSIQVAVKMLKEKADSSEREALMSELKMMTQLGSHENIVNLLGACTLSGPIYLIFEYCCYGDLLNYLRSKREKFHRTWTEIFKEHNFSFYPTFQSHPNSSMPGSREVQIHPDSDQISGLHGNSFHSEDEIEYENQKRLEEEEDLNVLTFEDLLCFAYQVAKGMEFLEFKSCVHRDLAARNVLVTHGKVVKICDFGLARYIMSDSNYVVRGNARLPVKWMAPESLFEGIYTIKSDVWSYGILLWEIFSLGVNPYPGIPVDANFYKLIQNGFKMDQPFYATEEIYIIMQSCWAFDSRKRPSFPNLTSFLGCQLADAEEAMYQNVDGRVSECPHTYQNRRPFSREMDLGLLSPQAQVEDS

[16] = target: Vascular endothelial growth factor receptor 3 (Homo sapiens) (UniProt P35916); details: at 0.1 µM
[17] = target: Vascular endothelial growth factor receptor 3 (Homo sapiens) (UniProt P35916); details: at 1 µM
[18] = target: Macrophage colony-stimulating factor 1 receptor (Homo sapiens) (UniProt P07333); details: at 0.1 µM
[19] = target: Macrophage colony-stimulating factor 1 receptor (Homo sapiens) (UniProt P07333); details: at 1 µM
[20] = target: Tyrosine-protein kinase Fyn (Homo sapiens) (UniProt P06241); details: at 0.1 µM
Sequence of Tyrosine-protein kinase Fyn (Homo sapiens) (P06241 2-537 limits assumed): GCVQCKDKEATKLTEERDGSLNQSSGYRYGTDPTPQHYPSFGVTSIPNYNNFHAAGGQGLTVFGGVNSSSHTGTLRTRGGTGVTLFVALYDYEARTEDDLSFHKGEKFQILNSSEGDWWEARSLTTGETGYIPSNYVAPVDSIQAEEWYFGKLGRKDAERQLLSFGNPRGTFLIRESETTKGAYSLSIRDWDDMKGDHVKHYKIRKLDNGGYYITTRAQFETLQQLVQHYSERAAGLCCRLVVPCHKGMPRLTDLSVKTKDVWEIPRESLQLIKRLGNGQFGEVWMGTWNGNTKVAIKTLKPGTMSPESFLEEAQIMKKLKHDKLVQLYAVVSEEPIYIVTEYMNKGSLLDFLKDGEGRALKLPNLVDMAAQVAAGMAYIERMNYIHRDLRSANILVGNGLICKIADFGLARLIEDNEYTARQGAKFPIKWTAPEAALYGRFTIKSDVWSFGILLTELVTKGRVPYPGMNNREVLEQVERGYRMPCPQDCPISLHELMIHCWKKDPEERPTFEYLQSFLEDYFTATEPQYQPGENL

Sequence of Vascular endothelial growth factor receptor 3 (Homo sapiens) (P35916 whole entry): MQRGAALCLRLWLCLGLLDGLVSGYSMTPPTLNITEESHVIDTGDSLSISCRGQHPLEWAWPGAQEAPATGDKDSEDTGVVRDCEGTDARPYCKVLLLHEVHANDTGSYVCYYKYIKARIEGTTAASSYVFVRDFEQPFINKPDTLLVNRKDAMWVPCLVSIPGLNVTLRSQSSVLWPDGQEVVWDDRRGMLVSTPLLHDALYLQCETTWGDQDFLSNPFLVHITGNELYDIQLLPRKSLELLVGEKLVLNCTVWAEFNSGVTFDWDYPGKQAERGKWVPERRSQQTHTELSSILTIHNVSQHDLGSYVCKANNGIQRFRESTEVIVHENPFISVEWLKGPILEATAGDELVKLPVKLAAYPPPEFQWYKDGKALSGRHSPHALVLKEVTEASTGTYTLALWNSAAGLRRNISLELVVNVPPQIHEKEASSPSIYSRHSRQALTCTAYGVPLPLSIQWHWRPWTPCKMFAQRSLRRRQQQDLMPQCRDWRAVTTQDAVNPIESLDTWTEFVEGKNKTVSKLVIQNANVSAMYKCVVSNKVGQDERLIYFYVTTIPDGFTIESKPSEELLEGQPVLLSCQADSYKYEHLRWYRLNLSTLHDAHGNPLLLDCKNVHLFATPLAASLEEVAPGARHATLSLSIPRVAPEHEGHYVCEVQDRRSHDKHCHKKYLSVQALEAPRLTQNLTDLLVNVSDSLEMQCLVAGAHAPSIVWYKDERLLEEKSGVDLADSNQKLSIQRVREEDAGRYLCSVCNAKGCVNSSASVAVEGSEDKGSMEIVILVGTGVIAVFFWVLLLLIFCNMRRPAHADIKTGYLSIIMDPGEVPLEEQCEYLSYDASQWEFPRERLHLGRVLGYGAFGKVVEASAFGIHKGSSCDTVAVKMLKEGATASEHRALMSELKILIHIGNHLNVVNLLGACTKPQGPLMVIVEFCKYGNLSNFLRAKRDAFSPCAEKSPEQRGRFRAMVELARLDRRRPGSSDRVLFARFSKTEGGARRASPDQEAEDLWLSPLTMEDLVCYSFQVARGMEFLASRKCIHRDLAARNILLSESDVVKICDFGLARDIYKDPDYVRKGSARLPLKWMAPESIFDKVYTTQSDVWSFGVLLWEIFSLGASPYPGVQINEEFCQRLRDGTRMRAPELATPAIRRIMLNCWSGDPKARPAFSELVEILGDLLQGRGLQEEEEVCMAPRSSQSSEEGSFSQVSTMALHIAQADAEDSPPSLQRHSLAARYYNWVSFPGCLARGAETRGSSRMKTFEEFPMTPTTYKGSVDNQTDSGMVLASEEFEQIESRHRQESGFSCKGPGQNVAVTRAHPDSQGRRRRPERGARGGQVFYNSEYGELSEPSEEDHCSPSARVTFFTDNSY
Sequence of Serine/threonine-protein kinase Nek7 (Homo sapiens) (Q8TDX7 whole entry, looked up): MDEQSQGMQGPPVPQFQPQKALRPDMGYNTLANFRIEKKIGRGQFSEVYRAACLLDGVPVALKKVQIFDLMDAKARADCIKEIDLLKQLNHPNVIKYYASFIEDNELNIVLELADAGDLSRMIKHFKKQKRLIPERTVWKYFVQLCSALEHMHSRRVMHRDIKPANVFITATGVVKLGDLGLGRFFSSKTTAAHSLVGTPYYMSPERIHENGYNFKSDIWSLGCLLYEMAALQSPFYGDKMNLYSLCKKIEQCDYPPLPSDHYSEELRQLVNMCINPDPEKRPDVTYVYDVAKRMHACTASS
Sequence of Serine/threonine-protein kinase Nek6 (Homo sapiens) (Q9HC98 whole entry): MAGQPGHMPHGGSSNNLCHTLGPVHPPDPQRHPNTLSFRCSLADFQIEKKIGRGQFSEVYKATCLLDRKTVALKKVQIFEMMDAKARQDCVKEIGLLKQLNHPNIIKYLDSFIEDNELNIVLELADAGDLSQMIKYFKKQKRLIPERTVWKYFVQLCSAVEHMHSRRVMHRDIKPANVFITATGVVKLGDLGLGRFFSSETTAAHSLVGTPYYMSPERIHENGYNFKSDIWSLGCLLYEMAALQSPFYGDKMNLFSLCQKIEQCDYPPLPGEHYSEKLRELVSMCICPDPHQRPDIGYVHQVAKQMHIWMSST
Sequence of Macrophage colony-stimulating factor 1 receptor (Homo sapiens) (P07333 whole entry): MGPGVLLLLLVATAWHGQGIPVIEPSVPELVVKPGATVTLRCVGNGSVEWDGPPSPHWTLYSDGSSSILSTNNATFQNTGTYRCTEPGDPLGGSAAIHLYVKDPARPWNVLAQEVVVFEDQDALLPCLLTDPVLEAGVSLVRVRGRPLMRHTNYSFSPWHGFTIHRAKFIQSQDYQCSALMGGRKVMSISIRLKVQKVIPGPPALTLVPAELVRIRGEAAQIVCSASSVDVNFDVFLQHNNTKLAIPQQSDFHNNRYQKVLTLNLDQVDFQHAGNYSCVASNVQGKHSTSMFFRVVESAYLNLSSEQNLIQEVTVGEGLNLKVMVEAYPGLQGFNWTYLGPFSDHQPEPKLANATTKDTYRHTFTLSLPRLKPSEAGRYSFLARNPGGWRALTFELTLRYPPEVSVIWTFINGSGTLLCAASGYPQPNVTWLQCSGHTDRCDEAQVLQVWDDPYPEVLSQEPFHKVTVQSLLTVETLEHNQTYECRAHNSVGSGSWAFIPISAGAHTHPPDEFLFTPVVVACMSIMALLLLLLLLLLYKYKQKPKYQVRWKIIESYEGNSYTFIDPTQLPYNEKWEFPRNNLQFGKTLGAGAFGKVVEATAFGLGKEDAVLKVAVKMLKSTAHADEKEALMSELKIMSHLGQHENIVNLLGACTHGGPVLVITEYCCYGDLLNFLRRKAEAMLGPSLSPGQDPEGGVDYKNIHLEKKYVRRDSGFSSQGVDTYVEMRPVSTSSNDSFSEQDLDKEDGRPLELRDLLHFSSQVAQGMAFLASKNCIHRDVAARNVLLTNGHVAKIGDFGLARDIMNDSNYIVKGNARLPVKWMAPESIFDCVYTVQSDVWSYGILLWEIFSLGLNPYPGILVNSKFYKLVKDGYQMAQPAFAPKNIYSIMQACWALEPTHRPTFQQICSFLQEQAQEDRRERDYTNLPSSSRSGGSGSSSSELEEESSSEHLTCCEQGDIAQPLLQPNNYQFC
Sequence of Serine/threonine-protein kinase PLK1 (Homo sapiens) (P53350 whole entry): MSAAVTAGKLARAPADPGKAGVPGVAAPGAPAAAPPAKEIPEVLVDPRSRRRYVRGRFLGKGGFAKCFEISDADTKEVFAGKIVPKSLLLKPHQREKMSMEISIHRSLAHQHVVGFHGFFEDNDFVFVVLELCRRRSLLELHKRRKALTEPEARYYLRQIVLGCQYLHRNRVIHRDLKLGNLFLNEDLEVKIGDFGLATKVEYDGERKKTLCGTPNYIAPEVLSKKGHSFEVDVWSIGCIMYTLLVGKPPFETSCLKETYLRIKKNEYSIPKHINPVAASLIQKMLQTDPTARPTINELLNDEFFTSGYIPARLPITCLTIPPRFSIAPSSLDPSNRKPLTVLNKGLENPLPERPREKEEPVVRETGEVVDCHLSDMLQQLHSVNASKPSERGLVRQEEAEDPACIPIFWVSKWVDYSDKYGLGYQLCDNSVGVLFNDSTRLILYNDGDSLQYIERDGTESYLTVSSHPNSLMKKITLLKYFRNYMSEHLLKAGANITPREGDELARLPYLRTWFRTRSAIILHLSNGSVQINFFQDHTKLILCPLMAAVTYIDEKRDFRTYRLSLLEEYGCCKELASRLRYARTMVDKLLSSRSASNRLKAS

| Compound | inhibition [1] | inhibition [2] | inhibition [3] | inhibition [4] | inhibition [5] | inhibition [6] | inhibition [7] | inhibition [8] | inhibition [9] | inhibition [10] | inhibition [11] | inhibition [12] | inhibition [13] | inhibition [14] | inhibition [15] | inhibition [16] | inhibition [17] | inhibition [18] | inhibition [19] | inhibition [20] |
| --- | --- | --- | --- | --- | --- | --- | --- | --- | --- | --- | --- | --- | --- | --- | --- | --- | --- | --- | --- | --- |
| Fc1ccc(Nc2nccc(-c3c(-c4ccc(C(F)(F)F)cc4)nn4ncccc34)n2)cc1F | 4.2% | 1.24% | 1.72% | 4.93% | 4.4% | -0.59% | 0.48% | 3.33% | 2.76% | 4.79% | 1.67% | 2.18% | 2.92% | 7.64% | -2.39% | 0.19% | -1.91% | 2.64% | 6.66% | 0.1% |
| CS(=O)(=O)CCNCc1ccc(-c2ccc3ncnc(Nc4ccc(OCc5ccccc5)cc4)c3c2)o1 | 4.6% | 2.22% | 2.22% | 4.68% | 3.32% | 2.28% | 3.11% | 2.47% | 3.65% | 5.77% | 15.5% | 3.64% | 3.52% | 5.7% | -0.67% | -0.25% | 4.64% | 1.81% | 6.19% | 1.87% |
